# Test results taken from PubChem BioAssay (Tox21).
# Records with an inconclusive call do not appear. Entries that show only a call come without a potency. Calls of active or inactive are those of the source. Calls follow the shape of the dose curve; as a rule, active = well fitted curve in the direction sought with a large enough effect in the repeat runs; inconclusive = weak or mixed curves; inactive = no such curve, though single readings can be large; an effect the other way counts as inactive or inconclusive.
# Assay: A CellTox Green Cytotoxicity Assay to monitor cytotoxicity in HepG2 cells - 16 hour (AID 1224876); also: nearly all actives have a fitted effect of over 45% in size
# Details: CellTox Green fluorescence; series mostly up to 76.8 µM
# In short: (§1)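 Continuous culture of HepG2 cells with a membrane-impermeant DNA dye; rising fluorescence marks dead cells. Compound exposure lasted up to 40 h at 37 C, with reads every 8 h from 0 h.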
row,Structure (SMILES),Potency
1,CCCCC(CC)COC(=O)c1ccc(C(=O)OCC(CC)CCCC)c(C(=O)OCC(CC)CCCC)c1 (centres undefined),inactive
2,C=C(C)C(=O)OCC1CO1 (centres undefined),inactive
3,CCOC(=S)S,inactive
4,CCN(CC)N=O,inactive
5,COc1ccc(C(CN(C)C)C2(O)CCCCC2)cc1 (centres undefined),inactive
6,CCCCCCCCCCCOC(=O)c1ccccc1C(=O)OCCCCCCCCCCC,inactive
7,c1ccc(P(c2ccccc2)c2ccccc2)cc1,inactive
8,Cc1ccc(OP(=O)(Oc2ccc(C)cc2)Oc2ccc(C)cc2)cc1,inactive
9,COc1ccc(C=O)cc1,inactive
10,CNC(=O)Oc1cccc2c1OC(C)(C)O2,inactive
11,O=C1C=CC(=O)C=C1,inactive
12,C=CC(=O)OCCO,inactive
13,CCN(CC)C(=O)/C(Cl)=C(\C)OP(=O)(OC)OC,inactive
14,Nc1cccnc1,inactive
15,Nc1ccc(Cl)c(Cl)c1,inactive
16,CCCCN(CC)c1c([N+](=O)[O-])cc(C(F)(F)F)cc1[N+](=O)[O-],inactive
17,CCC(CC)Nc1c([N+](=O)[O-])cc(C)c(C)c1[N+](=O)[O-],inactive
18,CCCCCCCCOC(=O)c1ccccc1C(=O)OCCCCCCCC,inactive
19,C1=Cc2cccc3cccc1c23,inactive

row,Structure (SMILES),Potency
1,CCOCN(C(=O)CCl)c1c(C)cccc1CC,inactive
2,CCN(CC)C(=O)SCc1ccc(Cl)cc1,inactive
3,COP(=S)(OC)Oc1cc(Cl)c(Cl)cc1Cl,inactive
4,C[C@]12CCC(=O)C(O)=C1CC[C@@H]1[C@@H]2CC[C@]2(C)C(=O)CC[C@@H]12,inactive
5,O=[N+]([O-])c1cccc2ccccc12,inactive
6,N#Cc1cc(Br)c(O)c(Br)c1,inactive
7,CCc1cccc(CC)c1N(COC)C(=O)CCl,inactive
8,CCOc1cc(C=O)ccc1O,inactive
9,N#CC(Br)Br,inactive
10,Clc1nc(Cl)nc(Cl)n1,inactive
11,COP(=O)(OC)OC,inactive
12,CC(O)CCO (centres undefined),inactive
13,CCN(N=O)C(N)=O,inactive
14,NNC(=S)NN,inactive
15,OCC(O)CO,inactive
16,S=C1NCCN1,inactive
17,CC(C)c1ccc(CO)cc1,inactive
18,Oc1cc(Cl)c(Cl)cc1Cl,inactive
19,CC(C)(OOC(C)(C)c1ccccc1)c1ccccc1,inactive

# Assay: qHTS RealTime-Glo MT Cell Viability Assay in HepG2 cells - 32 hour (AID 1224877); also: nearly all actives have a fitted effect of over 55% in size
# Details: RealTime-Glo luminescence; series mostly up to 76.8 µM
# In short: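 Tox21 10K library screened in qHTS format on HepG2 cells carrying RealTime-Glo reagents. Compounds were added after a 5 h preincubation, and the luminescent signal from continuous culture was measured repeatedly during 40 h treatment.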
row,Structure (SMILES),Potency
1,CCCCC(CC)COC(=O)c1ccc(C(=O)OCC(CC)CCCC)c(C(=O)OCC(CC)CCCC)c1 (centres undefined),inactive
2,C=C(C)C(=O)OCC1CO1 (centres undefined),inactive
3,CCOC(=S)S,inactive
4,CCN(CC)N=O,inactive
5,COc1ccc(C(CN(C)C)C2(O)CCCCC2)cc1 (centres undefined),inactive
6,CCCCCCCCCCCOC(=O)c1ccccc1C(=O)OCCCCCCCCCCC,inactive
7,c1ccc(P(c2ccccc2)c2ccccc2)cc1,inactive
8,Cc1ccc(OP(=O)(Oc2ccc(C)cc2)Oc2ccc(C)cc2)cc1,inactive
9,COc1ccc(C=O)cc1,inactive
10,CNC(=O)Oc1cccc2c1OC(C)(C)O2,inactive
11,O=C1C=CC(=O)C=C1,inactive
12,C=CC(=O)OCCO,inactive
13,CCN(CC)C(=O)/C(Cl)=C(\C)OP(=O)(OC)OC,inactive
14,Nc1cccnc1,inactive
15,Nc1ccc(Cl)c(Cl)c1,inactive
16,CCCCN(CC)c1c([N+](=O)[O-])cc(C(F)(F)F)cc1[N+](=O)[O-],inactive
17,CCC(CC)Nc1c([N+](=O)[O-])cc(C)c(C)c1[N+](=O)[O-],inactive
18,CCCCCCCCOC(=O)c1ccccc1C(=O)OCCCCCCCC,inactive
19,C1=Cc2cccc3cccc1c23,inactive

row,Structure (SMILES),Potency
1,CCOCN(C(=O)CCl)c1c(C)cccc1CC,inactive
2,CCN(CC)C(=O)SCc1ccc(Cl)cc1,inactive
3,COP(=S)(OC)Oc1cc(Cl)c(Cl)cc1Cl,inactive
4,C[C@]12CCC(=O)C(O)=C1CC[C@@H]1[C@@H]2CC[C@]2(C)C(=O)CC[C@@H]12,inactive
5,O=[N+]([O-])c1cccc2ccccc12,inactive
6,N#Cc1cc(Br)c(O)c(Br)c1,inactive
7,CCc1cccc(CC)c1N(COC)C(=O)CCl,inactive
8,CCOc1cc(C=O)ccc1O,inactive
9,N#CC(Br)Br,inactive
10,Clc1nc(Cl)nc(Cl)n1,inactive
11,COP(=O)(OC)OC,inactive
12,CC(O)CCO (centres undefined),inactive
13,CCN(N=O)C(N)=O,inactive
14,NNC(=S)NN,inactive
15,OCC(O)CO,inactive
16,S=C1NCCN1,inactive
17,CC(C)c1ccc(CO)cc1,inactive
18,Oc1cc(Cl)c(Cl)cc1Cl,inactive
19,CC(C)(OOC(C)(C)c1ccccc1)c1ccccc1,inactive

# Assay: A CellTox Green Cytotoxicity Assay to monitor cytotoxicity in HepG2 cells - 24 hour (AID 1224878); also: nearly all actives have a fitted effect of over 45% in size
# Details: CellTox Green fluorescence; series mostly up to 76.8 µM
# In short: as §1
row,Structure (SMILES),Potency
1,CCCCC(CC)COC(=O)c1ccc(C(=O)OCC(CC)CCCC)c(C(=O)OCC(CC)CCCC)c1 (centres undefined),inactive
2,C=C(C)C(=O)OCC1CO1 (centres undefined),inactive
3,CCOC(=S)S,inactive
4,CCN(CC)N=O,inactive
5,COc1ccc(C(CN(C)C)C2(O)CCCCC2)cc1 (centres undefined),inactive
6,CCCCCCCCCCCOC(=O)c1ccccc1C(=O)OCCCCCCCCCCC,inactive
7,c1ccc(P(c2ccccc2)c2ccccc2)cc1,inactive
8,Cc1ccc(OP(=O)(Oc2ccc(C)cc2)Oc2ccc(C)cc2)cc1,inactive
9,COc1ccc(C=O)cc1,inactive
10,CNC(=O)Oc1cccc2c1OC(C)(C)O2,inactive
11,O=C1C=CC(=O)C=C1,inactive
12,C=CC(=O)OCCO,inactive
13,CCN(CC)C(=O)/C(Cl)=C(\C)OP(=O)(OC)OC,inactive
14,Nc1cccnc1,inactive
15,Nc1ccc(Cl)c(Cl)c1,inactive
16,CCCCN(CC)c1c([N+](=O)[O-])cc(C(F)(F)F)cc1[N+](=O)[O-],inactive
17,CCC(CC)Nc1c([N+](=O)[O-])cc(C)c(C)c1[N+](=O)[O-],inactive
18,CCCCCCCCOC(=O)c1ccccc1C(=O)OCCCCCCCC,inactive
19,C1=Cc2cccc3cccc1c23,inactive

row,Structure (SMILES),Potency
1,CCOCN(C(=O)CCl)c1c(C)cccc1CC,inactive
2,CCN(CC)C(=O)SCc1ccc(Cl)cc1,inactive
3,COP(=S)(OC)Oc1cc(Cl)c(Cl)cc1Cl,inactive
4,C[C@]12CCC(=O)C(O)=C1CC[C@@H]1[C@@H]2CC[C@]2(C)C(=O)CC[C@@H]12,inactive
5,O=[N+]([O-])c1cccc2ccccc12,inactive
6,N#Cc1cc(Br)c(O)c(Br)c1,inactive
7,CCc1cccc(CC)c1N(COC)C(=O)CCl,inactive
8,CCOc1cc(C=O)ccc1O,inactive
9,N#CC(Br)Br,inactive
10,Clc1nc(Cl)nc(Cl)n1,inactive
11,COP(=O)(OC)OC,inactive
12,CC(O)CCO (centres undefined),inactive
13,CCN(N=O)C(N)=O,inactive
14,NNC(=S)NN,inactive
15,OCC(O)CO,inactive
16,S=C1NCCN1,inactive
17,CC(C)c1ccc(CO)cc1,inactive
18,Oc1cc(Cl)c(Cl)cc1Cl,inactive
19,CC(C)(OOC(C)(C)c1ccccc1)c1ccccc1,inactive
